Source: PubChem BioAssay
Rows were chosen to be rich in hits. Some 2.8% of all compounds tested hit in one or more screens of this group.
STAT3 binder: binders of human STAT3 | 17,000 compounds, 0.2% hits | Small molecule microarray, His-STAT3 binding, anti-His fluorescence | calls only | P40763;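 active means compounds whose four printed spots each show fluorescence over background unusually high for their array block, chance value under 7%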
Myc binder: binds human c-Myc on microarray; small molecule microarray, His-c-Myc binding, anti-His fluorescence; calls only; 17,000 compounds, 1.5% hits; AID 624141;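 active means spot fluorescence over background with P-value below 7% in all four replicate spots, showing protein binding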;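 further: score is binary with 100 for all four spots passing and 0 otherwise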
Target sequence (P01106 whole entry, looked up): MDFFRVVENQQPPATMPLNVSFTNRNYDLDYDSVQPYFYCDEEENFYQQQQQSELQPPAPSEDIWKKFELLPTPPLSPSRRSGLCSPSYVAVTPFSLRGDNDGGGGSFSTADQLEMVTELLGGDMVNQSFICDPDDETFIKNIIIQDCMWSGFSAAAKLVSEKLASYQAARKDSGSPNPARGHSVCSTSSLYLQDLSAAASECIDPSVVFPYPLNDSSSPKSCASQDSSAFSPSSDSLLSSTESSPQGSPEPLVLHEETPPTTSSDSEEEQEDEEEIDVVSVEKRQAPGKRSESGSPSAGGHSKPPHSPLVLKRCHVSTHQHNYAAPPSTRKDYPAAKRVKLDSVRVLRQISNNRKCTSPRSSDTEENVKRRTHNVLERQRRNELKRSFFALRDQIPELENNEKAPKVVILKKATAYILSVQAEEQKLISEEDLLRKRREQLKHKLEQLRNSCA
NFkB binder: binds human NF-kappa-B p105 on microarray | P19838 | Small molecule microarray, anti-His fluorescence binding | calls only | 17,000 compounds, 1.3% hits | AID 624139;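 active means spot fluorescence over background significantly raised, with a chance value under 7% in all four replicate spots of the compound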;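 further: probe protein is his-tagged human p50 processed subunit at 1 µg/ml; raw spot fluorescence signals with no normalization applied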
mut p53 SMM: binds human mutant p53 on microarray; small molecule microarray binding, anti-GST fluorescence; calls only; 17,000 compounds, 0.4% hits; AID 624136;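 active means compounds whose four printed spots each glow above background more than chance allows, each with a p-value under 7%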
p53 PUMA act: mutant p53 pathway reactivation; 28,000 compounds, 1.5% hits; SW480 PUMA-promoter luciferase; activation, % at 9.98 µM; in the data active means activation above about 52%
* hit, by the source's call.

`c1ccc(-c2cn3c4ccccc4n(CCN4CCOCC4)c3n2)cc1` gave STAT3 binder inactive, Myc binder active, NFkB binder inactive, mut p53 SMM inactive and p53 PUMA act 11.0.
`C[C@@H]1CCCCO[C@H](CN(C)C(=O)c2ccccc2)[C@H](C)CN([C@@H](C)CO)C(=O)c2cc(NC(=O)Nc3ccc(F)cc3)ccc2O1` gave STAT3 binder inactive, Myc binder inactive, NFkB binder active, mut p53 SMM inactive and p53 PUMA act -47.8.
Screening COC(=O)c1ccccc1NC(=O)NCc1ccc(C(=O)O)cc1 returned STAT3 binder inactive, Myc binder inactive, NFkB binder inactive, mut p53 SMM inactive and p53 PUMA act -3.6.
`C[C@@H]1CCCCO[C@@H](CN(C)C)[C@H](C)CN([C@@H](C)CO)C(=O)c2cc(NS(C)(=O)=O)ccc2O1` gave STAT3 binder inactive, Myc binder inactive, NFkB binder inactive, mut p53 SMM inactive and p53 PUMA act 3.8.
C[C@@H]1CN([C@H](C)CO)C(=O)Cc2cc(N(C)C)ccc2O[C@H]1CN(C)S(=O)(=O)c1cccs1 was read as STAT3 binder inactive, Myc binder inactive, NFkB binder inactive, mut p53 SMM inactive and p53 PUMA act -0.6.
`Cc1ccc(S(=O)(=O)NC(=O)COc2cccc3ccccc23)c(C)c1` gave STAT3 binder inactive, Myc binder active, NFkB binder inactive, mut p53 SMM inactive and p53 PUMA act -16.9.
For Cc1noc(C)c1NC(=O)Nc1ccc2c(c1)C(=O)N([C@@H](C)CO)C[C@H](C)[C@@H](CN(C)C(=O)C1CCCCC1)OCCCC[C@H](C)O2 the results were STAT3 binder inactive, Myc binder active, NFkB binder inactive, mut p53 SMM inactive and p53 PUMA act 7.9.
Screening C[C@@H]1CCCCO[C@H](CN(C)C(=O)C2CCCCC2)[C@@H](C)CN([C@@H](C)CO)C(=O)c2cc(NC(=O)c3ccncc3)ccc2O1 returned STAT3 binder inactive, Myc binder inactive, NFkB binder active, mut p53 SMM inactive and p53 PUMA act 4.0.
Screening COc1cc(OC)cc(C(=O)NCc2nc(-c3ccccc3)no2)c1 returned p53 PUMA act -2.3.
Screening C[C@@H]1CCCCO[C@H](CN(C)C(=O)Nc2ccc(C(F)(F)F)cc2)[C@@H](C)CN([C@@H](C)CO)C(=O)c2cc(NC(=O)Cc3ccccc3)ccc2O1 returned STAT3 binder inactive, Myc binder inactive, NFkB binder active and mut p53 SMM active.
CC(C)OC(=O)C(C)Sc1ncnc2scc(-c3ccc(Br)cc3)c12 (stereo not given) was read as p53 PUMA act -10.2.
Screening O=C1CC(c2ccccc2)N=C(SCC(=O)Nc2ccc3ccccc3c2)N1 (stereo not given) returned STAT3 binder inactive, Myc binder inactive, NFkB binder inactive, mut p53 SMM inactive and p53 PUMA act -5.8.
For C[C@H](CO)N1C[C@H](C)[C@H](CN(C)C(=O)C2CCCCC2)OCCCC[C@H](C)Oc2ccc(NC(=O)Nc3ccccc3)cc2C1=O the results were STAT3 binder inactive, Myc binder active, NFkB binder inactive, mut p53 SMM inactive and p53 PUMA act -33.2.
Screening O=c1ccc2cc3ccoc3cc2o1 returned STAT3 binder inactive, Myc binder inactive, NFkB binder inactive, mut p53 SMM inactive and p53 PUMA act 23.9.
`O=C(O)CNS(=O)(=O)c1cc(Cl)c(Cl)cc1Cl` gave STAT3 binder inactive, Myc binder active, NFkB binder active, mut p53 SMM active and p53 PUMA act -4.6.
Screening COc1cc(/C=C/c2cc(O)cc(O)c2)ccc1O[C@@H]1O[C@H](CO)[C@@H](O)[C@H](O)[C@H]1O returned STAT3 binder inactive, Myc binder inactive, NFkB binder inactive, mut p53 SMM inactive and p53 PUMA act 65.7*.
`Cn1nnnc1SCCNC/C=C/c1ccccc1` gave STAT3 binder inactive, Myc binder active, NFkB binder inactive, mut p53 SMM inactive and p53 PUMA act 6.4.
For Cc1nn(-c2ccccc2)cc1C1C=C(c2ccc(Cl)cc2)N=C2SCC(=O)N21 (stereo not given) the results were p53 PUMA act -13.5.
Screening O=C(CCN1C(=O)c2ccccc2C1=O)Oc1c(-c2ccccc2)oc2ccccc2c1=O returned p53 PUMA act 53.9*.
`CC(C)Cc1nc(SC(C)C(=O)Nc2ccc(Cl)cc2)n[nH]1` (stereo not given) gave p53 PUMA act -43.8.
For O=C(CSc1n[nH]c(-c2ccc(Cl)cc2)n1)Nc1cccc(F)c1 the results were p53 PUMA act 6.4.
`CC(C)NC(=O)N(C)C[C@@H]1OCCCC[C@H](C)Oc2ccc(NC(=O)Nc3ccc(C(F)(F)F)cc3)cc2C(=O)N([C@@H](C)CO)C[C@@H]1C` gave STAT3 binder inactive, Myc binder active, NFkB binder active, mut p53 SMM inactive and p53 PUMA act -53.5.
For NC(=O)C1CCN(C(=O)CSc2nnnn2-c2ccccc2)CC1 the results were p53 PUMA act 2.8.
For COc1ccccc1Nc1nc(N)nc(CSc2ncccn2)n1 the results were STAT3 binder inactive, Myc binder inactive, NFkB binder inactive, mut p53 SMM inactive and p53 PUMA act 85.7*.
For Cc1ccc(C(=O)CSc2nnc(-c3cccc(F)c3)n2-c2ccccc2)c(C)c1 the results were p53 PUMA act -22.0.
Cc1ccc(S(=O)(=O)Nc2cc(S(=O)(=O)c3ccc(C)cc3)c(O)c3ccccc23)cc1 was read as STAT3 binder inactive, Myc binder inactive, NFkB binder inactive, mut p53 SMM inactive and p53 PUMA act -5.8.
`CC(Oc1ccccc1)C(=O)Nc1cccc(-c2nnc(-c3ccccc3)o2)c1` (stereo not given) gave STAT3 binder inactive, Myc binder inactive, NFkB binder inactive, mut p53 SMM inactive and p53 PUMA act 114.1*.
Screening C[C@H](CO)N1C[C@H](C)[C@H](CN(C)S(C)(=O)=O)Oc2c(NC(=O)Nc3ccc4c(c3)OCO4)cccc2C1=O returned p53 PUMA act 7.2.
Screening CN(C)c1nc(N)nc(CSc2ncc(Cl)cc2Cl)n1 returned p53 PUMA act 62.2*.
`C[C@H]1CCCCO[C@@H](CN(C)C(=O)C2CCCCC2)[C@@H](C)CN([C@@H](C)CO)C(=O)c2cc(NC(=O)Nc3ccccc3)ccc2O1` gave STAT3 binder inactive, Myc binder active, NFkB binder active, mut p53 SMM inactive and p53 PUMA act -13.6.
For CC(=O)c1cccc(N(CC(=O)Nc2ccc(F)cc2F)S(C)(=O)=O)c1 the results were p53 PUMA act 60.2*.
